LASV entry inh – blocks Lassa virus binding or cell entry; Lassa virus pseudotyped entry inhibition, cell-based qHTS; hit rate 4.1% among 18,000; Potency, µM (top dose mostly 49.2 µM), inactives show at the top dose activity change, negative = inhibition, usual class: inhibitors; AID 720533
Marburg entry – blocks Marburg virus binding or cell entry | Marburg virus pseudotype entry/binding inhibition, cell-based | Potency, µM (top dose mostly 49.2 µM), inactives show top-dose activity change, negative = inhibition, most hits filed as inhibitors | hit rate 6.5% among 18,000 | AID 720532
* = called active by the depositor; ? = inconclusive; . = no result given; ! = a repeat was not active; [ ] = another dose, or the depositor's remark. Rows were chosen to be rich in hits. Some 7.1% of all compounds tested hit in one or more screens of this group. Calls follow the shape of the full dose curve; tested in HEK293 cells. % is scaled to controls: 0 for no effect and ±100 for the full control effect; potency is read from the fitted curve at half-maximal effect.

SMILES | LASV entry inh | Marburg entry
CCCCC(=O)O[C@@]1(C(=O)CO)C(C)CC2C3CCC4=CC(=O)C=C[C@@]4(C)[C@]3(F)C(O)C[C@]21C (stereo not given in full) | -2.0% | -12.5%
O=C1CCCC2=C1[C@H]1O[C@](c3ccsc3)(Cc3c1ccc1ccccc31)O2 | 1.8%[8.59 µM] | -13.7%[8.59 µM]
CC1=C(/C=C/C(C)=C/C=C/C(C)=C/C(=O)Nc2ccc(O)cc2)C(C)(C)CCC1 | 7.08µM*! | ?
COc1cccc(-n2ncc3c(NN=Cc4cccc(F)c4)ncnc32)c1 | . | -10.8%
c1ccc2sc(-c3cc4c(c(OC5CCOC5)c3)OCCN(Cc3cccn3-c3nccs3)C4)nc2c1 (stereo not given) | -4.8% | 0.355µM*
COC(=O)/C=C\c1cc(O)ccc1O | 25.1µM* | 10µM*
C=CCN1C(=O)[C@]2(OCCC=C[C@@H]2C)c2cc(OC)ccc21 | 31.2%[8.59 µM] | 37.0%[8.59 µM]
COc1ccccc1C1CN(Cc2cccc(C)n2)Cc2ccccc2O1 (stereo not given) | 7.08µM* | 5.62µM*
COc1cc(N2CCN(C(C)C)CC2)ccc1Nc1nc(Nc2ccc(F)cc2C(N)=O)c2cc[nH]c2n1 | ? | 14.1µM*
COc1cccc([C@H]2Oc3ccc(OC)cc3C(=NO[C@@H](C)c3cn([C@H](CO)Cc4ccccc4)nn3)[C@H]2O)c1 | 11.4%[8.59 µM] | 5.1%[8.59 µM]
O=C(C=Cc1ccccc1)Nc1cccc(C(=O)NC2CC2)c1 | 42.9% | 115.1%
CCOC(=O)CCC(=O)O[C@H]1[C@H](O[C@@H]2[C@@H](C)[C@H](O[C@H]3C[C@@](C)(OC)[C@@H](O)[C@H](C)O3)[C@@H](C)C(=O)O[C@H](CC)[C@@](C)(O)[C@H](O)[C@@H](C)C(=O)[C@H](C)C[C@@]2(C)O)O[C@H](C)C[C@@H]1N(C)C | 0.8% | 7.8%
CCOC(=O)C1=CN(CCC=C(C)C)C(=O)N(C(C)=O)C1c1ccccc1 (stereo not given) | -30.0%[8.59 µM] | 57.1%[8.59 µM]
CC(=O)OC[C@]12C[C@H](OC(=O)CC(C)C)C(C)=C[C@H]1O[C@H]1[C@H](O)[C@@H](OC(C)=O)[C@@]2(C)[C@]12CO2 | 0.178µM* | 8.91µM*
CN(C)CCc1cc2c(c3c1ccc1ccccc13)OCO2 | ? | 12.6µM*
CC[C@@H](C(=O)[C@@H](C)[C@@H](O)[C@H](C)[C@@H]1O[C@@H]([C@@H](CC)C(=O)O)CC[C@@H]1C)[C@H]1O[C@]2(C=C[C@@H](O)[C@]3(CC[C@@](C)([C@H]4CC[C@](O)(CC)[C@H](C)O4)O3)O2)[C@H](C)C[C@@H]1C | 3.16µM* | -78.8%
C=C1C(=C/C=C2\CCC[C@]3(C)[C@@H]([C@H](C)CCCC(C)C)CC[C@@H]23)C[C@@H](O)C[C@@H]1O | 15.8µM* | -15.1%
CC(=O)C1=C(C)N(Cc2ccccc2)C(=O)NC1CCc1ccccc1 (stereo not given) | . | 13.9%[8.59 µM]
COc1cc(OC)c2c(-c3cccc(-c4ccc(OC(F)(F)F)cc4)c3)cc(=O)oc2c1 | -14.7% | -10.3%
Cc1c(C(=O)NCC2(N3CCOCC3)CCCCCC2)cnn1-c1nccc(-c2ccccc2F)n1 | -12.4% | 11.2µM*
Oc1cccc(-c2c3nc(c(-c4cccc(O)c4)c4ccc([nH]4)c(-c4cccc(O)c4)c4nc(c(-c5cccc(O)c5)c5ccc2[nH]5)CC4)C=C3)c1 | 25.1µM* | ?
Nc1ccn(C2OC(CO)C(O)C2O)c(=O)n1 (stereo not given) | 1.26µM*! | 1µM*!
C[C@@H]1O[C@@H](OC2CC(O)C3(CO)C4C(CCC3(O)C2)C2(O)CCC(C3=CC(=O)OC3)C2(C)C[C@H]4O)[C@H](O)[C@H](O)[C@H]1O (stereo not given in full) | 0.178µM* | 0.224µM*
CC1=C(C/C=C(\C)CCC[C@H](C)CCC[C@H](C)CCCC(C)C)C(=O)c2ccccc2C1=O | -15.6% | -1.7%
Cc1cc(C)c(-c2cc([C@H](C)ON=C[C@@H](C)[C@H](OCc3ccccc3)C(C)C)on2)c(C)c1 | -2.1%[8.59 µM] | 6.0%[8.59 µM]
SMILES | LASV entry inh | Marburg entry
CCN1C(=NCc2cccc(Cl)c2)NC(c2cccc(C(F)(F)F)c2)C(C(=O)OC)=C1C (stereo not given) | ? | -24.8%[8.59 µM]
O=C(O)COc1ccccc1/C=N/NC(=O)c1ccncc1 | -3.3% | 15.2%
CN(C)CCOc1ccc(/C(=C(/CCCl)c2ccccc2)c2ccccc2)cc1 | -29.7% | ?
CC(Oc1cc(-n2cnc3ccc(OCC4CCN(C)CC4)cc32)sc1C(N)=O)c1ccccc1C(F)(F)F (stereo not given) | . | 1.41µM*
CC(C)n1cnc2c(NCc3ccccc3)nc(NCCO)nc21 | -3.6% | 12.3%
CC(=O)OC[C@H]1O[C@H](CCON=C(C)CCN2CCCCc3nc(C)c(C)cc32)C=C[C@H]1OC(C)=O | -4.5%[8.59 µM] | 16.2%[8.59 µM]
CC(=O)c1ccc(C(=O)NCC2Cc3cccc(-c4ncccn4)c3O2)cc1 (stereo not given) | 3.9% | ?
OC[C@@H](O)COc1cccc2ccccc12 | -4.2% | -8.5%
COc1cccc(Nc2nccc(-c3cnn4ncccc34)n2)c1 | ? | 0.315µM*
Cc1ccccc1-c1cnc(-c2ccncc2)nc1C1CCCN(Cc2ccccc2O)C1 (stereo not given) | -27.8% | ?
COc1ccc(C=C2c3ccccc3C(=O)c3ccccc32)cc1O | ? | 1µM*
O=C(Nc1ccc(O)c2c(=O)cc(-c3ccccc3Cl)oc12)c1ccc(Cl)cc1Cl | -8.2% | -7.0%
Cc1cc2c(c(=O)n1Cc1ccccc1)[C@H]1O[C@](c3ccsc3)(Cc3ccccc31)O2 | 5.0%[8.59 µM] | -11.9%[8.59 µM]
CCCCCCC(=O)Cc1cc(OC)c(OC)cc1C=C(C(C)=O)C(=O)OC | 16.9%[8.59 µM] | ?
Nc1ncn(C2CC(O)C(CO)O2)c(=O)n1 (stereo not given) | -12.4% | -6.2%
Cn1ccc2c(C=Cc3ccc(F)cc3)cc3c(c21)C1CCC3O1 (stereo not given) | -0.4% | -19.8%
COc1ccc2c(c1)OCc1c-2oc2cc(OC)ccc12 | 4.2% | 53.6%
CC(CCC(=O)OC[C@H]1O[C@H](C#Cc2ccccc2)C=C[C@H]1Oc1ccc(C)cc1)=NOC[C@@H](O)COCc1ccco1 | -19.7%[8.59 µM] | -9.6%[8.59 µM]
CN(C)c1ccc(C(=C2C=CC(=[N+](C)C)C=C2)c2ccccc2)cc1 | 2.24µM* | 1.41µM*!
CCOC(=O)OC[C@H]1O[C@H](C#Cc2ccc(C)cc2C)C=C[C@H]1OC(=O)OCC | -7.7%[8.59 µM] | 4.4%[8.59 µM]
CCCCCCCCNCCS(=O)(=O)NCc1ccccc1OC | -7.8% | ?

Screening results deposited in PubChem by National Center for Advancing Translational Sciences (NCATS).
